High-throughput results from PubChem BioAssay.
Lassa entry inh – qHTS for Inhibitors of binding or entry into cells for Lassa Virus | Potency, µM (top dose mostly 37.9 µM), for the others: top-dose activity change, negative = inhibition, most hits filed as inhibitors | AID 540256, 2011 | Lassa virus pseudotype entry inhibition, cell reporter | hit rate 1.2% among 300,000; calls by dose curve; tested in HEK293 cells; also: potency is read from the fitted curve at half-maximal effect; nearly all actives have a fitted effect of over 50% in size
HCMV inh – qHTS Assay for inhibitors of the human cytomegalovirus (HCMV); hit rate 4.5% among 410,000; activity change, negative = inhibition, % at 57.5 µM; HFF cells, HCMV-luciferase reporter, 72 h; stronger effect = lower value; in the data active = activity change below about -60%; inconclusive = no clear call, values can overlap the other calls; inactive = above about -39%
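Steps: HFFs plated, 16 h 37C; compounds added; HCMV-luciferase added to MOI 1 PFU/cell; 72 h 37C; OneGlo reagent, 5 min room temperature; luminescence read, normalized to controls.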
FMDV antiviral – High Throughput Screening for Foot and Mouth Disease Virus Antivirals; hit rate 1.2% among 410,000; Potency, µM (highest dose often 57.9 µM), without a hit: at the highest dose activity change, negative = inhibition, usual class: inhibitors; FMDV antiviral cell-based qHTS; calls by dose curve; tested in HEK293T cells; also: read-out not given here; potency is read from the fitted curve at half-maximal effect; nearly all actives have a fitted effect of over 45% in size
Vaccinia mCherry – qHTS for Stage-Specific Inhibitors of Vaccinia Orthopoxvirus: mCherry Reporter Primary qHTS; hit rate 0.63% among 310,000; AID 720579, 2013; Vaccinia virus mCherry reporter infection, fluorescence; Potency, µM (top dose mostly 36.5 µM), for the others: at the top dose activity change, negative = inhibition, hits mostly inhibitors; calls by dose curve; tested in A549 cells; also: potency is read from the fitted curve at half-maximal effect; nearly all actives have a fitted effect of over 35% in size
Marburg entry inh – qHTS for inhibitors of binding or entry into cells for Marburg Virus; Marburg virus pseudotyped entry inhibition, cell reporter; Potency, µM (highest dose often 37.8 µM), for the others: at the highest dose activity change, negative = inhibition, hits mostly inhibitors; hit rate 1.8% among 300,000; calls by dose curve; tested in HEK293 cells; also: potency is read from the fitted curve at half-maximal effect
Vaccinia Venus – qHTS for Stage-Specific Inhibitors of Vaccinia Orthopoxvirus: Venus Reporter Primary qHTS | Vaccinia virus Venus reporter expression, fluorescence | Potency, µM (top dose mostly 36.5 µM), without a hit: top-dose activity change, negative = inhibition, most hits filed as inhibitors | hit rate 0.46% among 330,000; calls by dose curve; tested in A549 cells; also: potency is read from the fitted curve at half-maximal effect; nearly all actives have a fitted effect of over 30% in size
The depositor's hits bear a star; i = inactive; ? = inconclusive; nt = no result shown; ! = not confirmed by another sample; [ ] = another dose, or the depositor's remark. Shown are actives, neighbours in structure and some others; about 6.5% of the full set was active somewhere. % is scaled to controls: 0 for no effect and ±100 for the full control effect.

SMILES	Lassa entry inh	HCMV inh	FMDV antiviral	Vaccinia mCherry	Marburg entry inh	Vaccinia Venus
CCNC(=O)c1c(NC(=O)Cc2coc3ccc(CC)cc23)sc2c1CCCC2	1%[46.1 µM]	-2	-13%	-12%	?	-15%
O=C(O)c1ccccc1C(=O)Nc1ccc(Oc2ccccc2)cc1	3%	-16	21%	-19%	1%[46.1 µM]	-4%
C[C@H](CO)N1C[C@H](C)[C@@H](CN(C)C(=O)Nc2ccc3c(c2)OCO3)OCc2cn(nn2)CCCC1=O	nt	7	nt	nt	nt	nt
CCCCOCC1CN(CCCC)S(=O)(=O)c2c(Oc3ccc(C(C)C)cc3)cccc2O1 (configuration not stated)	?	-5	nt	nt	nt	nt
COc1ccc(CNCC(O)COc2cccc3c2OC(C)(C)C3)cc1 (configuration not stated)	?	-64*	-30%	?	?	-22%
CCOc1ccc(N2C(N)=NC(N)=NC2(C)C)cc1	5%	-68*	0%	0%	?	?
COc1cccc(-c2nc(SCC(=O)NC3CCCC3)c(-c3ccccc3)[nH]2)c1	-18%[46.1 µM]	-30	0%	-19%	-3%[46.1 µM]	-14%
CCOC(=O)c1c(-c2ccccc2Cl)cn2ccccc12	13µM*	?	-6%	nt	?	nt
CSc1ncc(CN2CCCCC2C(=O)Nc2ccc(Oc3ccccc3)nc2)cn1 (configuration not stated)	-5%	-30	-16%	-14%	5.6µM*	-12%
O=C1c2ccccc2C(=O)N1CSc1nnc2c3ccccc3n(CCc3ccccc3)c2n1	4%	nt	?	nt	27%	?
Cc1ccc(S(=O)(=O)c2nc(S(=O)(=O)c3ccccc3)sc2N2CCN(CCO)CC2)cc1	nt	-98*	20%	nt	nt	nt
Cc1ccc2nc(-c3ccco3)c(Cc3ccccc3C(F)(F)F)n2c1	nt	-2	nt	nt	nt	nt
CCOc1ccc(C(=O)/C=C/c2cc(OC)c(OC)c(OC)c2)cc1	?	-88*	?	?	?	?
COc1ccc2cc3[n+](cc2c1O)CCc1cc2c(cc1-3)OCO2	nt	-2	10µM*	i	nt	7%
O=C(NNc1ccccc1[N+](=O)[O-])Nc1ccc(Cl)c(Cl)c1	-10%	18	-14%	i	?	-17%
O=C(O)CCCCNCc1ccccc1	14%	-12	nt	i	14%	-10%
CCCOC(=O)c1ccc(Oc2c(-c3ccc(O)cc3O)n[nH]c2C)cc1	?	-77*	-8%	nt	-10%	?
COc1cc(C(NC(=O)C(F)(F)F)c2cc3ccccc3o2)cc(OC)c1OC (configuration not stated)	?	nt	nt	nt	5%[14.2 µM]	nt
Cc1cc(C)nc(SCc2cn3ccccc3n2)n1	nt	-60*	15%	nt	nt	nt
CCC(CO)Oc1cc(NCc2ccc(O)cc2)c2ncn(C(C)C)c2c1 (configuration not stated)	nt	3	-3%	?	nt	-3%
O=C(c1ccco1)N1CCN(c2ccc([N+](=O)[O-])cc2F)CC1	14%[46.1 µM]	8	12%	-14%	18%[46.1 µM]	-6%
CN(C)Cc1ccccc1-c1ccc2ncnc(N3CCOCC3)c2c1	nt	nt	-21%	i	nt	1%
CC(C)(C)OC(=O)/C=C/[C@@H]1Cc2cc(C(F)(F)F)ccc2N1	nt	14	nt	nt	nt	nt
CCOC(=O)C1(Cc2ccc(Cl)cc2)CCN(CCCn2cccn2)CC1	?	-62*	?	i	?	-17%
COc1cccc(-c2nc(NCc3ccccc3)c3ccccc3n2)c1O	nt	-3	10%	nt	nt	nt
SMILES	Lassa entry inh	HCMV inh	FMDV antiviral	Vaccinia mCherry	Marburg entry inh	Vaccinia Venus
CC1(C)CC2CC(C)(CN2S(=O)(=O)c2ccc(C(=O)Nc3ccc(S(=O)(=O)N4CCOCC4)cc3)cc2)C1 (configuration not stated)	3.5µM*	-90*	-17%	i	2.8µM*	-15%
Cn1cnc([N+](=O)[O-])c1Oc1ccccc1	-7%	-10	?	28µM*	?	?
CCN1C(=O)C=CC1=O	7%	nt	nt	nt	28µM*!	nt
Cc1nc(N2CCCCC2)sc1C(=O)c1cccc([N+](=O)[O-])c1	-23%	-73*	-13%	-26%	-7%[46.1 µM]	-21%
CCOC(=O)Cn1nc(/C=C/c2ccc(OC)cc2)ccc1=O	7%	-106*	-6%	0%	-7%	0%
Cc1cc(NCCCN2CCOCC2)n2ncc(-c3ccc(Cl)cc3)c2n1	?	55	28%	nt	-20%	nt
COc1ccc(C(=O)/C=C/c2ccc(OC)c(Cn3nnc4ccccc43)c2)cc1	?	?	13µM*	13µM*	?	?
CCOc1ccccc1-n1c(SCC(=O)Nc2ccccc2C(=O)O)nc2ccccc2c1=O	-17%[46.1 µM]	-81*	?	-13%	?	-8%
O=C(Cc1cccs1)NC1CC(=O)N(c2cccc(F)c2)C1 (configuration not stated)	-10%[46.1 µM]	18	-11%	-2%	nt	-10%
CCC(C)NS(=O)(=O)c1ccc(NC(=O)C(Sc2ccccc2)c2ccccc2)cc1 (configuration not stated)	13µM*	-27	-14%	?	?	?
O=C(Oc1nsnc1N1CCCCC1)N1CCOCC1	3%	10	-10%	14µM*	-24%	?
CN1CCC(C2(O)c3ccccc3CCc3ccccc32)CC1	-2%	?	6%	-3%	18µM*	-8%
Cc1ccc(Cn2cnc3nc4c(cc3c2=O)CC(C)CC4)cc1 (configuration not stated)	20%[46.1 µM]	91	82%	-12%	nt	-13%
CC[n+]1c(/C=C2\C=C(C)CC(C)(C)C2)sc2ccccc21	9.2µM*	-19	?	i	?	-10%
CCN(CC)S(=O)(=O)c1cccc(S(=O)(=O)c2cccc(S(=O)(=O)N(CC)CC)c2)c1	?	-69*	-4%	nt	?	nt
Cc1nc2cc(C(F)(F)F)ccc2n1C1CCN(CC(=O)NC(C)(C)C)CC1	14%	-82*	-17%	nt	?	nt
O=C(Nc1nccs1)c1ccc(S(=O)(=O)NCC2CCCCC2)cc1	25%[14.3 µM]	-83*	18%	?	?	?
Cc1nc2ccn(Cc3ccccc3)c(=O)c2cc1C(=O)Nc1ccc(F)cc1Cl	7%[46.1 µM]	-1	-17%	-4%	nt	-1%
O=[N+]([O-])c1ccc(Sc2ccccc2Cl)nc1	-2%	-27	-22%	nt	?	nt
Nc1ccc2ccc(NS(=O)(=O)N3CCCCC3)cc2c1	nt	7	nt	nt	nt	nt
